Measured values reported in PubChem BioAssay (Tox21).
The source made the active and inactive calls. Entries that show only a call come without a potency. Unless noted, calls follow the shape of the dose curve; as a rule, active = well fitted curve in the direction sought with a large enough effect in the repeat runs; inconclusive = weak or mixed curves; inactive = no such curve, though single readings can be large; an effect the other way counts as inactive or inconclusive.

Assays:
[1] = qHTS assay to identify small molecule antagonists of the thyroid receptor (TR) signaling pathway - cell viability counter screen (AID 743064); also: nearly all actives have a fitted effect of over 50% in size; also: potency is read from the fitted curve at half-maximal effect
How it was run: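 Same-well viability check: GH3.TRE-Luc cells stimulated with 1 nM T3 alongside test compound for 23.5 h, followed by CellTiter-Fluor fluorescence.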

[2] = test system: thyroid hormone receptor (rat, GH3 cells); assay: qHTS assay to identify small molecule agonists of the thyroid receptor (TR) signaling pathway (AID 743066; calls by dose curve; also: potency is read from the fitted curve at half-maximal effect)
[3] = biological target: Estrogen receptor (Homo sapiens) (UniProt P03372); assay: qHTS assay to identify small molecule antagonists of the estrogen receptor alpha (ER-alpha) signaling pathway (AID 743069; active = well fitted curve in the direction sought with a large enough effect in the signal ratio in the repeat runs, not every such curve was filed as active; inconclusive = weak or mixed curves, or effect the other way; inactive = no such curve, though single readings can be large or run the other way; the % refers to the signal ratio)
Estrogen receptor (Homo sapiens), sequence (P03372 whole entry, looked up): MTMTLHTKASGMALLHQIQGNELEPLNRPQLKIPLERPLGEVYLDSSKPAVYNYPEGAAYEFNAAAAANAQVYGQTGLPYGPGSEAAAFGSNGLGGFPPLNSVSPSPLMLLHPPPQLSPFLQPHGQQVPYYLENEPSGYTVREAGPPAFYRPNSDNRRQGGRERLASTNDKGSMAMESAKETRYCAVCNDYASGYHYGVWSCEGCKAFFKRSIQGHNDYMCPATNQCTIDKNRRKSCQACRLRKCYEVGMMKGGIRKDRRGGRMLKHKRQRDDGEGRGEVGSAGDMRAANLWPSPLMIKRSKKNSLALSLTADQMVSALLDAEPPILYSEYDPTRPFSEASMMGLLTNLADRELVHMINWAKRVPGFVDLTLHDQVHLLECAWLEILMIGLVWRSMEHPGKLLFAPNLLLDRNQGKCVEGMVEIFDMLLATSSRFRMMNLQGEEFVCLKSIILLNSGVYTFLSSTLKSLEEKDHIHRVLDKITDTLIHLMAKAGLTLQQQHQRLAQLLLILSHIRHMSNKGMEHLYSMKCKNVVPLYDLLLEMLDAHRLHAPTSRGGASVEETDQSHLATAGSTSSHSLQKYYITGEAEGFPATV
How it was run: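 HEK293 ER-alpha-UAS-bla GripTite cells, held overnight in 2% charcoal-stripped FBS, 5,000 cells/well, preincubated 4 h, then compound plus 17beta-estradiol for 18 h at 37C. Beta-lactamase read by LiveBLAzer B/G FRET substrate, 2 h at room temperature.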

[4] = qHTS assay to identify small molecule antagonists of the estrogen receptor alpha (ER-alpha) signaling pathway - cell viability counter screen (AID 743074; calls by dose curve;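 also: HEK293 cells carrying ER-alpha-UAS-bla reporter stimulated with 17beta-estradiol; nearly all actives have a fitted effect of over 45% in size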; also: potency is read from the fitted curve at half-maximal effect)
[5] = biological target: Estrogen receptor (Homo sapiens) (UniProt P03372); assay: qHTS assay to identify small molecule agonists of the estrogen receptor alpha (ER-alpha) signaling pathway (AID 743075; calls by dose curve; also: potency is read from the fitted curve at half-maximal effect)
Aromatase (Homo sapiens) = Aromatase (Homo sapiens) (UniProt P11511); assay: qHTS assay to identify aromatase inhibitors (AID 743083); also: nearly all actives have a fitted effect of over 55% in size; also: potency is read from the fitted curve at half-maximal effect
Aromatase (Homo sapiens), sequence (P11511 whole entry, looked up): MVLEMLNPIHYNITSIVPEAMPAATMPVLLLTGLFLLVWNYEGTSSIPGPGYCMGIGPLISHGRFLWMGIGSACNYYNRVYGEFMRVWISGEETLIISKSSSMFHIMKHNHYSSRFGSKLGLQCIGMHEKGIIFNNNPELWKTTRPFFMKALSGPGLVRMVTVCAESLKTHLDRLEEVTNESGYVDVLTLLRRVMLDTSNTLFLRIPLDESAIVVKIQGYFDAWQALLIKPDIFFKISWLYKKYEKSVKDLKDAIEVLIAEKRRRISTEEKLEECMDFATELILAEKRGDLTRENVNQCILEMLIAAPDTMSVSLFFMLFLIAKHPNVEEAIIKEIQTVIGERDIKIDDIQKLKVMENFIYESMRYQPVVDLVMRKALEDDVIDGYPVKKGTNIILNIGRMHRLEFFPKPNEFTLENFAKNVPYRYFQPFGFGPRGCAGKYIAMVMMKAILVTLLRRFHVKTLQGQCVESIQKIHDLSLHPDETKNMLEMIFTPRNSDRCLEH

[6] = qHTS assay to identify aromatase inhibitors - cell viability counter screen (AID 743084);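 also: cells stimulated with testosterone during compound exposure; nearly all actives have a fitted effect of over 55% in size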; also: potency is read from the fitted curve at half-maximal effect
[7] = biological target: Aryl hydrocarbon receptor (Homo sapiens) (UniProt P35869); assay: qHTS assay to identify small molecule that activate the aryl hydrocarbon receptor (AhR) signaling pathway (AID 743085); also: nearly all actives have a fitted effect of over 15% in size; also: potency is read from the fitted curve at half-maximal effect;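 as to activation: HG2L7.5c1 human HepG2 liver cells with stably integrated DRE-driven firefly reporter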
Aryl hydrocarbon receptor (Homo sapiens), sequence (P35869 whole entry, looked up): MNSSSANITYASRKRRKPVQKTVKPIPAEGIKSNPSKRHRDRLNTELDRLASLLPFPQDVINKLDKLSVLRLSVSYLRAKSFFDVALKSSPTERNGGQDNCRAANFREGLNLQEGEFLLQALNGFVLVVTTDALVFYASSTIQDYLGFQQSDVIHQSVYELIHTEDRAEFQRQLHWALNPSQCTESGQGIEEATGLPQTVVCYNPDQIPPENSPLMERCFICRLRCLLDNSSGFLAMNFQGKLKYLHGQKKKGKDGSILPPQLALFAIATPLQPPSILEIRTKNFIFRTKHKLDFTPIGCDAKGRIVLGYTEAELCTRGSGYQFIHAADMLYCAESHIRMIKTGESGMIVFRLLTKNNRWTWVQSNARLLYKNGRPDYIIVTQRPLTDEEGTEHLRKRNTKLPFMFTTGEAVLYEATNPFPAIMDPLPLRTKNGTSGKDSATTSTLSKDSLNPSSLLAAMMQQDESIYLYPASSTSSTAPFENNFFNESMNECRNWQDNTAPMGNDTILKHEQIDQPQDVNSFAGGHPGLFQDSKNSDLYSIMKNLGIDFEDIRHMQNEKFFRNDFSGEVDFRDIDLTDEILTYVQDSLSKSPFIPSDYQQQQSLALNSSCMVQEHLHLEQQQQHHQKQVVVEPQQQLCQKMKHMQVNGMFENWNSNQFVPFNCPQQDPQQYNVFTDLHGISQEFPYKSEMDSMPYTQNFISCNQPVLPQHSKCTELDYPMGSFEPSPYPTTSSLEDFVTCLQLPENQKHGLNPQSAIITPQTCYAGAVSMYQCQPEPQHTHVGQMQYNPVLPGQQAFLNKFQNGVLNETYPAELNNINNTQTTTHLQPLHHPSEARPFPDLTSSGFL
How it was run: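 Reporter assay in engineered HepG2 line HG2L7.5c1, whose plasmid carries twenty dioxin responsive elements upstream of firefly luciferase. Treatment lasted 24 h at 37C; ONE-Glo luminescence gauged induction.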

[8] = biological target: Peroxisome proliferator-activated receptor gamma (Homo sapiens) (UniProt P37231); assay: qHTS assay to identify small molecule agonists of the peroxisome proliferator-activated receptor gamma (PPARg) signaling pathway (AID 743094; active = well fitted activation curve with a large enough effect in the signal ratio in the repeat runs, not every such curve was filed as active; inconclusive = weak or mixed curves, or effect the other way; inactive = no such curve, though single readings can be large or run the other way; the % refers to the signal ratio)
Peroxisome proliferator-activated receptor gamma (Homo sapiens), sequence (P37231 whole entry, looked up): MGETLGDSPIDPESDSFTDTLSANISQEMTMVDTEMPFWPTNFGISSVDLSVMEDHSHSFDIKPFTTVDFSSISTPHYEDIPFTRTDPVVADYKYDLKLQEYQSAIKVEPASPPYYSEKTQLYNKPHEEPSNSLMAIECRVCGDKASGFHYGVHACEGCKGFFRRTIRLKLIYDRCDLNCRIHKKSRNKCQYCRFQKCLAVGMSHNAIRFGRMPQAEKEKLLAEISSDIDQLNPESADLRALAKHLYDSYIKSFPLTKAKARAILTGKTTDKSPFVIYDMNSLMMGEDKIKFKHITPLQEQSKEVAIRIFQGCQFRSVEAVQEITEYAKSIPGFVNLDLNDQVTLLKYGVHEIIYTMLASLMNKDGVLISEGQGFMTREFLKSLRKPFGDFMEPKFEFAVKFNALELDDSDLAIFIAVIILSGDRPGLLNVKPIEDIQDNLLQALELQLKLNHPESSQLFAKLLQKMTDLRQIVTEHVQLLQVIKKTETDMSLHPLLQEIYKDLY
How it was run: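 Beta-lactamase FRET fluorescence was the read-out after a 1 h room-temperature substrate step, following 17 h compound treatment at 37C of HEK293H cells expressing a UAS-driven bla reporter responsive to PPARg.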

[9] = biological target: Peroxisome proliferator-activated receptor gamma (Homo sapiens) (UniProt P37231); assay: qHTS assay to identify small molecule antagonists of the peroxisome proliferator-activated receptor gamma (PPARg) signaling pathway (AID 743191; calls by dose curve; also: nearly all actives have a fitted effect of over 30% in size; also: potency is read from the fitted curve at half-maximal effect)
How it was run: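 GeneBLAzer PPARg UAS-bla HEK293H cells, 5 h post-plating, exposed to compounds 17 h at 37C. LiveBLAzer B/G FRET substrate added for 1 h at room temperature; beta-lactamase reporter read by fluorescence intensity.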

[10] = qHTS assay to identify small molecule antagonists of the peroxisome proliferator-activated receptor gamma (PPARg) signaling pathway - cell viability counter screen (AID 743194); settings: Potency: co-treated with 50 nM rosiglitazone unless noted; also: nearly all actives have a fitted effect of over 55% in size; also: potency is read from the fitted curve at half-maximal effect
How it was run: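 Cytotoxicity counter screen in PPARg-bla HEK293H cells, same wells as reporter assay. Compounds plus 50 nM rosiglitazone (final) for 17 h at 37 C, then viability read by CellTiter-Glo luminescence.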

[11] = qHTS assay for small molecule agonists of the antioxidant response element (ARE) signaling pathway (AID 743202; active = well fitted activation curve with a large enough effect in the signal ratio in the repeat runs, not every such curve was filed as active; inconclusive = weak or mixed curves, or effect the other way; inactive = no such curve, though single readings can be large or run the other way; the % refers to the signal ratio; also: potency is read from the fitted curve at half-maximal effect)
How it was run: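 ARE-bla HepG2 cells (beta-lactamase reporter under the antioxidant response element), plated 5 hours, then exposed to compounds 16 hours at 37 C. LiveBLAzer B/G FRET substrate added for 2 hours at room temperature; fluorescence intensity read.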

[12] = qHTS assay for small molecule agonists of the antioxidant response element (ARE) signaling pathway - cell viability counter screen (AID 743203; calls by dose curve; also: nearly all actives have a fitted effect of over 55% in size; also: potency is read from the fitted curve at half-maximal effect)
How it was run: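 HepG2 cells carrying ARE-driven beta-lactamase; 2,000 cells/well; 5 hrs plating; compound pinned from DMSO; 16 hrs 37C/5% CO2; CellTiter-Glo added; 30 min RT; luminescence.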

[13] = qHTS assay for small molecule activators of the heat shock response signaling pathway - cell viability counter screen (AID 743209); also: nearly all actives have a fitted effect of over 50% in size; also: potency is read from the fitted curve at half-maximal effect
How it was run: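 Luminescence from CellTiter-Glo, added after the beta-lactamase FRET read, gave the viability signal. Cells were HSE-bla HeLa treated with DMSO-dissolved compounds for 5 h at 37 C following overnight plating.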

[14] = biological target: Estrogen receptor (Homo sapiens) (UniProt P03372); assay: qHTS assay to identify small molecule agonists of the estrogen receptor alpha (ER-alpha) signaling pathway using the BG1 cell line (AID 743079); settings: BG1Luc4E2 cells, ERE-luciferase agonist, 22 h; activation: at 70.3 µM (top of the series); also: nearly all actives have a fitted effect of over 20% in size; also: potency is read from the fitted curve at half-maximal effect
[15] = qHTS assay to identify small molecule antagonists of the estrogen receptor alpha (ER-alpha) signaling pathway using the BG1 cell line (AID 743080; calls by dose curve;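 also: BG1 cells stimulated with 17beta-estradiol alongside compound; nearly all actives have a fitted effect of over 25% in size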; also: potency is read from the fitted curve at half-maximal effect)
How it was run: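 Endogenous full-length ER-alpha in BG1-Luc-4E2 cells drives a stably integrated 4×ERE luciferase gene; compounds were tested against 17beta-estradiol over 21.5 h, with luminescence and multiplexed viability fluorescence recorded.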

[16] = qHTS assay to identify small molecule antagonists of the estrogen receptor alpha (ER-alpha) signaling pathway using the BG1 cell line - cell viability counter screen (AID 743081);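 also: compound given together with 17beta-estradiol as the ER stimulus; nearly all actives have a fitted effect of over 45% in size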
[17] = qHTS assay to identify small molecule that activate the aryl hydrocarbon receptor (AhR) signaling pathway - cell viability counter screen (AID 743086); also: nearly all actives have a fitted effect of over 45% in size; also: potency is read from the fitted curve at half-maximal effect
How it was run: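 HepG2-AhR-luc (HG2L7.5c1) cells, 4000/well, treated 24 h at 37 C with compound; viability measured as CellTiter-Fluor fluorescence after 30 min in the same wells as the luciferase read.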

[18] = qHTS assay to identify small molecule antagonists of the thyroid receptor (TR) signaling pathway (AID 743065); also: nearly all actives have a fitted effect of over 55% in size; also: potency is read from the fitted curve at half-maximal effect
How it was run: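 GH3.TRE-Luc rat pituitary cells (two TREs driving luciferase) were dosed with compound, then stimulated with 1 nM T3 (final) for 23.5 h at 37 C. ONE-Glo luminescence was the read-out, with CellTiter-Fluor fluorescence as the cytotoxicity counter-screen.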

[19] = qHTS assay for small molecule activators of the heat shock response signaling pathway (AID 743210; active = well fitted activation curve with a large enough effect in the signal ratio in the repeat runs, with a control signal flat, not every such curve was filed as active; inconclusive = weak or mixed curves; the % refers to the signal ratio)
How it was run: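 HSE-bla HeLa cells (beta-lactamase reporter under heat shock response elements), plated overnight, then exposed to compounds 5 h at 37 C; LiveBLAzer B/G FRET substrate added, 2.5 h at room temperature, fluorescence intensity read.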

| Structure (SMILES) | Potency [1] | Potency [2] | Potency [3] | Potency [4] | Potency [5] | Potency (Aromatase (Homo sapiens)) | Potency [6] | Potency [7] | Potency [8] | Potency [9] | Potency [10] | Potency [11] | Potency [12] | Potency [13] | Potency [14] | Potency [15] | Potency [16] | Potency [17] | Potency [18] | Potency [19] |
| --- | --- | --- | --- | --- | --- | --- | --- | --- | --- | --- | --- | --- | --- | --- | --- | --- | --- | --- | --- | --- |
| c1cc[n+]2c(c1)-c1cccc[n+]1CC2 | inactive | inactive | inactive | inactive | inactive | inactive | inactive | inactive | inactive | inactive | inactive | 10.6 µM (active) | inactive | inactive | – | – | – | – | – | – |
| CC1(C)C(C=C(Cl)Cl)C1C(=O)OC(C#N)c1ccc(F)c(Oc2ccccc2)c1 (stereo not drawn) | inactive | inactive | inactive | inactive | inactive | – | inactive | inactive | – | inactive | – | inactive | inactive | inactive | inactive | inactive | inactive | inactive | – | – |
| O=C(O)[C@H](O)[C@@H](O)C(=O)O | inactive | inactive | inactive | inactive | inactive | inactive | inactive | inactive | – | – | – | inactive | inactive | inactive | inactive | inactive | inactive | – | – | – |
| Cc1ccccc1OP(=O)(Oc1ccccc1C)Oc1ccccc1C | 54.7 µM (active) | – | – | – | inactive | – | inactive | – | inactive | inactive | – | – | – | inactive | 3.87 µM (active) | inactive | inactive | – | 54.7 µM (active) | – |
| CCN1CCC2(CC1)COc1cc3c(cc12)N(C(=O)c1ccc(-c2ccc(-c4nnc(C)o4)cc2C)cc1)CC3 | 14.2 µM (active) | – | – | 50.7 µM (active) | inactive | 28.3 µM (active) | 39.9 µM (active) | inactive | – | – | 7.16 µM (active) | – | 7.1 µM (active) | 45.2 µM (active) | – | – | – | 28.3 µM (active) | 2.52 µM (active) | – |
| CC(=O)[O-].CC(=O)[O-].[Co+2] | inactive | inactive | – | inactive | – | inactive | inactive | inactive | – | – | inactive | – | inactive | inactive | – | – | inactive | inactive | – | – |
| Cc1cc(C2CC2)nc(Nc2ccccc2)n1 | – | inactive | – | inactive | inactive | inactive | – | – | inactive | – | inactive | 27.3 µM (active) | inactive | inactive | 9.69 µM (active) | – | – | inactive | 54.5 µM (active) | – |
| c1csc(-c2ccc(-c3cccs3)s2)c1 | – | 61.1 µM (active) | – | – | – | inactive | inactive | 24.3 µM (active) | – | – | inactive | 2.73 µM (active) | inactive | inactive | 27.3 µM (active) | – | inactive | inactive | inactive | – |
| COC(=O)c1cc(Oc2ccc(Cl)cc2Cl)ccc1[N+](=O)[O-] | – | inactive | – | inactive | – | – | inactive | inactive | inactive | 43.6 µM (active) | inactive | inactive | inactive | inactive | – | – | inactive | inactive | 61.1 µM (active) | inactive |
| CN1C(=O)[C@@H](NC(=O)c2cc3ccccc3[nH]2)N=C(c2ccccc2)c2ccccc21 | – | inactive | – | inactive | – | – | – | – | – | – | inactive | – | inactive | inactive | – | – | inactive | inactive | 5.96 µM (active) | – |
| S=C=Nc1ccccc1 | – | inactive | inactive | inactive | inactive | inactive | inactive | inactive | inactive | inactive | – | – | inactive | inactive | inactive | inactive | inactive | inactive | inactive | inactive |
| c1ccc2c(c1)cc1ccc3cccc4ccc2c1c34 | – | inactive | – | inactive | – | inactive | – | – | – | – | inactive | – | inactive | inactive | – | – | – | – | inactive | – |
| N#Cc1c2ccccc2cc2ccccc12 | – | inactive | – | inactive | – | inactive | – | inactive | – | – | – | – | inactive | inactive | – | – | – | – | inactive | – |
| CSC1=N[C@@](C)(c2ccccc2)C(=O)N1Nc1ccccc1 | – | inactive | – | inactive | – | – | inactive | inactive | – | – | – | – | inactive | inactive | – | – | – | inactive | 6.86 µM (active) | inactive |
| Nc1c(Cl)c(Cl)c(Cl)c(Cl)c1Cl | – | inactive | – | inactive | – | inactive | – | 50.5 µM (active) | – | – | – | – | inactive | – | – | – | inactive | inactive | inactive | inactive |
| COP(=S)(NC(C)C)Oc1ccc(C)cc1[N+](=O)[O-] (stereo not drawn) | – | inactive | – | inactive | 5.49 µM [inconclusive] (active) | – | inactive | – | inactive | – | inactive | inactive | inactive | inactive | 1.93 µM (active) | 38.6 µM (active) | inactive | inactive | inactive | inactive |
| CC(C)=CCN1CC[C@@]2(C)c3cc(O)ccc3C[C@@H]1[C@@H]2C | – | inactive | – | – | inactive | inactive | inactive | – | inactive | inactive | inactive | inactive | inactive | inactive | inactive | – | inactive | inactive | 21.4 µM (active) | inactive |
| [Cl-].[Cl-].[Cl-].[Yb+3] | – | inactive | – | inactive | – | inactive | inactive | inactive | – | – | inactive | inactive | inactive | inactive | – | – | inactive | inactive | inactive | inactive |
